Source: PubChem BioAssay (Tox21)
Values joined by “and” are separate entries in the source; they are usually repeats but may differ in a detail not shown here. Equal values may be shown once. Records with an inconclusive call do not appear. The source holds several records for some structures; these can differ, active in one and inactive in another. Active and inactive are the calls of the source. Unless noted, calls follow the shape of the dose curve; as a rule, active = well fitted curve in the direction sought with a large enough effect in the repeat runs; inconclusive = weak or mixed curves; inactive = no such curve, though single readings can be large; an effect the other way counts as inactive or inconclusive.

What was measured:
[1] = qHTS assay for small molecule agonists of the p53 signaling pathway - cell viability (AID 651633; calls by dose curve; also: nearly all actives have a fitted effect of over 30% in size; also: potency is read from the fitted curve at half-maximal effect)
Method in brief: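 Viability counter-read: CellTiter-Glo luminescence (30 min, room temperature) in the same p53RE-bla plates. These plates had been exposed to compounds for 16 h at 37 C.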

[2] = qHTS assay to test for compound auto fluorescence at 590 nm (red) in HepG2 cells (AID 720674)
Method in brief: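 1 hr compound incubation on HepG2 cells, 37 C, 5% CO2; plate read ex 540 nm / em 590 nm; intensities reported as Rose Bengal sodium equivalents.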

[3] = qHTS assay to test for compound auto fluorescence at 535 nm (green) in HepG2 cells (AID 720675)
[4] = qHTS assay to test for compound auto fluorescence at 460 nm (blue) in HEK293 cells (AID 720678)
Method in brief: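 Intrinsic compound fluorescence is recorded in live HEK293 cultures after overnight incubation at 37C, 5% CO2, using excitation 405 nm and emission 460 nm. Values are referenced to triamterene.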

[5] = qHTS assay to test for compound auto fluorescence at 590 nm (red) in HEK293 cells (AID 720679)
Method in brief: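 Red autofluorescence, HEK293 cells: 2,000 cells/well; attach 4-5 hr 37C; add 23 nL cpd or DMSO; incubate o/n 37C 5% CO2; read Ex540/Em590; Rose Bengal sodium reference.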

[6] = qHTS assay to test for compound auto fluorescence at 460 nm (blue) in HEK293 cell free culture (AID 720681)
Method in brief: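 Blue fluorescence (Ex 405/Em 460 nm, triamterene-equivalent) was read immediately after pin transfer of compound or DMSO into medium (DMEM, 10% FBS) without cells.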

[7] = qHTS assay to test for compound auto fluorescence at 535 nm (green) in HEK293 cell free culture (AID 720682)
Method in brief: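 Measurement is a direct plate read of green fluorescence (485 nm in, 535 nm out) after compound addition to serum-supplemented DMEM lacking cells, with fluorescein used to express intensities.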

[8] = qHTS assay to test for compound auto fluorescence at 590 nm (red) in HEK293 cell free culture (AID 720683)
Method in brief: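 Red-channel autofluorescence of compounds in culture medium (DMEM, 10% FBS), no cells, measured at 540/590 nm. Rose Bengal sodium is the reference fluorophore for equivalence.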

[9] = qHTS assay to test for compound auto fluorescence at 590 nm (red) in HepG2 cell free culture (AID 720684)
Method in brief: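 Steps: dispense MEM/10% FBS medium, no cells; pin compound or DMSO vehicle; read red channel, Ex/Em 540/590 nm. Output given as Rose Bengal sodium equivalents.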

[10] = qHTS assay to test for compound auto fluorescence at 535 nm (green) in HepG2 cell free culture (AID 720686)
[11] = qHTS assay to test for compound auto fluorescence at 460 nm (blue) in HepG2 cells (AID 720687)
Method in brief: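 Blue-channel autofluorescence (Ex/Em 405/460 nm, triamterene-equivalent) was measured after 1 hr compound exposure at 37 C, 5% CO2. Cells were HepG2, plated overnight at 37 C in MEM plus 10% FBS.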

[12] = qHTS assay to identify small molecule antagonists of the glucocorticoid receptor (GR) signaling pathway - cell viability counter screen (AID 720693); also: nearly all actives have a fitted effect of over 55% in size; also: potency is read from the fitted curve at half-maximal effect
[13] = qHTS assay for identifying genotoxic compounds that show differential cytotoxicity against isogenic chicken DT40 cell lines with known DNA damage response pathways - Rad54/Ku70 mutant cell line (AID 743015); also: nearly all actives have a fitted effect of over 60% in size; also: potency is read from the fitted curve at half-maximal effect
[14] = qHTS assay to identify small molecule antagonists of the androgen receptor (AR) signaling pathway - cell viability counter screen (AID 743033; also: nearly all actives have a fitted effect of over 45% in size; also: potency is read from the fitted curve at half-maximal effect)
Aromatase (Homo sapiens) = Aromatase (Homo sapiens) (UniProt P11511); test: qHTS assay to identify aromatase inhibitors (AID 743083); also: nearly all actives have a fitted effect of over 55% in size; also: potency is read from the fitted curve at half-maximal effect
Chain of Aromatase (Homo sapiens) (P11511 whole entry, looked up): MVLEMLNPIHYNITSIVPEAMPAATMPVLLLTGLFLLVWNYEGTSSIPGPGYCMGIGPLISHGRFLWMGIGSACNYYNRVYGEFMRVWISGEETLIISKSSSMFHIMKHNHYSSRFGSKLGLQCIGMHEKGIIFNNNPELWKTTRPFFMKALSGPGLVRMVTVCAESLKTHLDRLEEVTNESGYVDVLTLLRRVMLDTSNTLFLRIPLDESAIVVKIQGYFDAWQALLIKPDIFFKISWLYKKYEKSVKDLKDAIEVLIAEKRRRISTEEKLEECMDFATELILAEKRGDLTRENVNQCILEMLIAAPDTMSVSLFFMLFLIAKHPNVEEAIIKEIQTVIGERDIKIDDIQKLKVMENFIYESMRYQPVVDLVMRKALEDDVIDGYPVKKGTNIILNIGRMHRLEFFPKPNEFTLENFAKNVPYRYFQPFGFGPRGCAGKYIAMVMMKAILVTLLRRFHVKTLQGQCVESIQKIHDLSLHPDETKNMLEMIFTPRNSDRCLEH

[15] = qHTS assay to identify aromatase inhibitors - cell viability counter screen (AID 743084);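 also: cells stimulated with testosterone during compound exposure; nearly all actives have a fitted effect of over 55% in size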; also: potency is read from the fitted curve at half-maximal effect
[16] = molecular target: Aryl hydrocarbon receptor (Homo sapiens) (UniProt P35869); test: qHTS assay to identify small molecule that activate the aryl hydrocarbon receptor (AhR) signaling pathway (AID 743085); also: nearly all actives have a fitted effect of over 15% in size; also: potency is read from the fitted curve at half-maximal effect
Chain of Aryl hydrocarbon receptor (Homo sapiens) (P35869 whole entry, looked up): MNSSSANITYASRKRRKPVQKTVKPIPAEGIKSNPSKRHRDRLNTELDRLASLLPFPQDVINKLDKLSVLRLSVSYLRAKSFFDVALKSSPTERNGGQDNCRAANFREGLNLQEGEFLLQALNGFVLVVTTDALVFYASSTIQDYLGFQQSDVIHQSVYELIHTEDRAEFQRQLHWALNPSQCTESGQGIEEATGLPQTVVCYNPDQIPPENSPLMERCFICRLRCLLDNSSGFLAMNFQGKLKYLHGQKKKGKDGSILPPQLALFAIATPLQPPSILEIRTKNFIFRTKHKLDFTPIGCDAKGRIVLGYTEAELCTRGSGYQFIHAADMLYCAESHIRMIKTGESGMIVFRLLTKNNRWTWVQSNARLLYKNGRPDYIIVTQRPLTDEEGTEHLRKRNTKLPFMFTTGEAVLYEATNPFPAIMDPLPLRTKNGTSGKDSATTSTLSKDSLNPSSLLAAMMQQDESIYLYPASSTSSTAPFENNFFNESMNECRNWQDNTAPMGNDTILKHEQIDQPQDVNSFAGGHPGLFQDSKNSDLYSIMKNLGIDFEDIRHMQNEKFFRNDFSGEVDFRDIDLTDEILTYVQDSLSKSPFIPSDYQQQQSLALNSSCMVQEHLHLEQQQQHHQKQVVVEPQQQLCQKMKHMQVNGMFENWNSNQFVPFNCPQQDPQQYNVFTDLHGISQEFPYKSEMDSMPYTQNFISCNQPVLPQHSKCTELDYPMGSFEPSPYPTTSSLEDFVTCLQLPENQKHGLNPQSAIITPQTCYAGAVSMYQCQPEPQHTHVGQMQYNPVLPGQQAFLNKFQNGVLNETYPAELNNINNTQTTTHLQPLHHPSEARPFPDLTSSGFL
Method in brief: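 24 h compound exposure, 37C, HepG2-derived HG2L7.5c1 cells with DRE-responsive luciferase. Readouts: fluorescence viability, then luminescence at room temperature after 30 min.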

[17] = qHTS assay to identify small molecule that activate the aryl hydrocarbon receptor (AhR) signaling pathway - cell viability counter screen (AID 743086); also: nearly all actives have a fitted effect of over 45% in size; also: potency is read from the fitted curve at half-maximal effect
Method in brief: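 Cytotoxicity counter screen: CellTiter-Fluor signal (30 min, 37 C) in 4000 HepG2 cells/well carrying the DRE-luciferase reporter, following 24 h compound exposure at 37 C.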

[18] = qHTS assay for small molecule disruptors of the mitochondrial membrane potential - cell viability (AID 720634; calls by dose curve;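 also: human HepG2 liver cancer cells; series mostly up to about 83 µM; nearly all actives have a fitted effect of over 20% in size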)
Method in brief: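 Human hepatoma HepG2 cells were treated for 1 hr with test chemicals, then given m-MPI dye and CellTiter-Glo. Cell viability reflects luminescence proportional to cellular ATP.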

[19] = qHTS assay to identify small molecule antagonists of the estrogen receptor alpha (ER-alpha) signaling pathway - cell viability counter screen (AID 743074; calls by dose curve;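 also: HEK293 cells carrying ER-alpha-UAS-bla reporter stimulated with 17beta-estradiol; nearly all actives have a fitted effect of over 45% in size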; also: potency is read from the fitted curve at half-maximal effect)

Measured: Potency

Oc1ccc2c3c1O[C@H]1[C@@H](O)C=C[C@H]4[C@H](C2)NCC[C@@]341
inactive: [1] | [2] | [3] | [4] | [5] | [6] | [7] | [8] | [9] | [10] | [11] | [12] | [13] | [14] | Aromatase (Homo sapiens) | [15] | [16] | [17]

CNc1ccc(C(=O)CC(O)CCC(C)C2OC(=O)CC(O)CC(=O)CC(O)CC(O)CC(O)CC(O)CC3(O)CC(O)C(C(=O)OC)C(CC(O[C@@H]4O[C@H](C)[C@@H](O)[C@H](N)[C@@H]4O)/C=C/C=C/C=C/C=C/C=C/C=C/C=C/C2C)O3)cc1 (stereo partly specified)
inactive: [1] | [18] | [2] | [3] | [4] | [5] | [6] | [7] | [8] | [9] | [10] | [11] | [12] | [14] | [19] | Aromatase (Homo sapiens) | [15] | [16] | [17]

c1cc2c(c(NC3=NCCN3)c1)CCCC2
inactive: [1] | [18] | [2] | [3] | [4] | [5] | [6] | [7] | [8] | [9] | [10] | [11] | [12] | [14] | [19] | Aromatase (Homo sapiens) | [15] | [17]

O=c1c2ccccc2[se]n1-c1ccccc1
active: [13] 6.68 µM | Aromatase (Homo sapiens) 29.8 µM | [15] 26.6 µM
inactive: [2] | [3] | [4] | [5] | [6] | [7] | [8] | [9] | [10] | [11] | [12]

COC(=O)[C@]12CCC(C)(C)C[C@H]1[C@H]1C(=O)C=C3[C@@]4(C)C=C(C#N)C(=O)C(C)(C)[C@@H]4CC[C@@]3(C)[C@]1(C)CC2
inactive: [18] | [2] | [3] | [4] | [5] | [6] | [7] | [8] | [9] | [10] | [11] | [16]
active: [1] 1.33 µM | [12] 1.07 µM | [14] 4.25 µM | [19] 3.38 µM | [17] 3.76 µM

O=C1C[C@@H]2OCC=C3CN4CC[C@]56c7ccccc7N1[C@H]5[C@H]2[C@H]3C[C@H]46 (tested in a mixture with another compound)
inactive: [18] | [2] | [3] | [4] | [5] | [6] | [7] | [8] | [9] | [10] | [11] | [12] | [13] | [14] | [19] | Aromatase (Homo sapiens) | [15] | [17]

C[C@@H]1[C@H](O)[C@@H](C)/C=C/C=C/CC/C=C/C=C/C=C/C=C/[C@H](O[C@H]2O[C@@H](C)[C@H](O)[C@@H](N)[C@H]2O)CC2O[C@](O)(C[C@@H](O)[C@H](O)CC[C@@H](O)C[C@@H](O)C[C@@H](O)CC(=O)O[C@H]1C)C[C@H](O)[C@H]2C(=O)O
inactive: [1] | [18] | [2] | [3] | [4] | [5] | [6] | [7] | [8] | [9] | [10] | [11] | [12] | [13] | [14] | [19] | Aromatase (Homo sapiens) | [15] | [16] | [17]

COc1cc2c(cc1OC)[C@@H]1CC(=O)[C@@H](CC(C)C)CN1CC2
inactive: Aromatase (Homo sapiens) | [16]

CC1(C)C(C=C(Cl)Cl)C1C(=O)OCc1cccc(Oc2ccccc2)c1 (stereo unspecified)
inactive: Aromatase (Homo sapiens) | [16]

Nc1ccc(N)c2ccccc12
active: Aromatase (Homo sapiens) 3.06 µM | [16] 0.968 µM

CN=C1CN(O)C(c2ccccc2)=c2cc(Cl)ccc2=N1
inactive: [1] | [18] | [2] | [3] | [4] | [5] | [6] | [7] | [8] | [9] | [10] | [11] | [12] | [13] | [14] | [19] | Aromatase (Homo sapiens) | [15] | [16] | [17]

C=CCOc1c(Br)cc(C(C)(C)c2cc(Br)c(OCC=C)c(Br)c2)cc1Br
inactive: [16]

CNC(=O)Oc1ccc2c(c1)[C@]1(C)CCN(C)[C@@H]1N2C
inactive: Aromatase (Homo sapiens) | [16]

CCC(N)Cc1c[nH]c2ccccc12 (stereo unspecified)
inactive and 30.7 µM (active): [16]
inactive: [1] | [18] | [2] | [3] | [4] | [5] | [6] | [7] | [8] | [9] | [10] | [11] | [12] | [14] | [19] | Aromatase (Homo sapiens) | [15] | [17]

C[C@@H]1[C@H]2Cc3ccc(O)cc3[C@]1(C)CCN2C
inactive: [1] | [18] | [2] | [3] | [4] | [5] | [6] | [7] | [8] | [9] | [10] | [11] | [12] | [19] | [15] | [16] | [17]

CCCCNC(C)(C)[P+](=O)O
inactive: [1] | [18] | [2] | [3] | [4] | [5] | [6] | [7] | [8] | [9] | [10] | [11] | [12] | [13] | [14] | Aromatase (Homo sapiens) | [15] | [16] | [17]

C[C@H]1[C@H]2Cc3ccc(O)cc3[C@]1(C)CCN2CCc1ccccc1
inactive: [1] | [18] | [2] | [3] | [4] | [5] | [6] | [7] | [8] | [9] | [10] | [11] | [12] | [14] | [19] | Aromatase (Homo sapiens) | [15]
active: [13] 17.1 µM | [16] 12.1 µM

CN1CC[C@@]23CCCC[C@@H]2[C@@H]1Cc1ccc(O)cc13
inactive: [1] | [18] | [2] | [3] | [4] | [5] | [6] | [7] | [8] | [9] | [10] | [11] | [12] | [13] | [19] | Aromatase (Homo sapiens) | [15] | [16] | [17]
